Source: PubChem BioAssay (NCATS)
Results filed as inconclusive are left out. Values without a mark were called inactive. Calls of active or inactive are those of the source. Calls come from the whole dose curve; as a rule, active = well fitted inhibition curve with a large enough effect; inconclusive = small, poorly fitted or top-dose-only effect; inactive = no such curve, though single readings can be large or run the other way.

Biological target: Tumor susceptibility gene 101 protein (Homo sapiens) (UniProt Q99816)
Assay: qHTS Assay for Iinhibitors of HIV-1 Budding by Blocking the Interaction of PTAP/TSG101: Hit Validation (AID 651600); note: nearly all actives have a fitted effect of over 70% in size
Details: PTAP peptide/TSG101 UEV interaction, biochemical assay; series mostly up to 57.5 µM; activity change, negative = inhibition: at the top concentration
Summary of the method: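 Tsg101 binding domain 10 uM + FITC-PTAP peptide 50 nM (final), 10 mM HEPES pH 7.5/0.15 M NaCl/0.01% Tween 20/3 mM EDTA/0.1 mM TCEP; 20 min RT; FP read, FITC filters.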
% is set by controls: 0 for no effect and ±100 for the full control effect; potency is the fitted concentration of half-maximal effect.

Sequence of Tumor susceptibility gene 101 protein (Homo sapiens) (Q99816 whole entry, looked up): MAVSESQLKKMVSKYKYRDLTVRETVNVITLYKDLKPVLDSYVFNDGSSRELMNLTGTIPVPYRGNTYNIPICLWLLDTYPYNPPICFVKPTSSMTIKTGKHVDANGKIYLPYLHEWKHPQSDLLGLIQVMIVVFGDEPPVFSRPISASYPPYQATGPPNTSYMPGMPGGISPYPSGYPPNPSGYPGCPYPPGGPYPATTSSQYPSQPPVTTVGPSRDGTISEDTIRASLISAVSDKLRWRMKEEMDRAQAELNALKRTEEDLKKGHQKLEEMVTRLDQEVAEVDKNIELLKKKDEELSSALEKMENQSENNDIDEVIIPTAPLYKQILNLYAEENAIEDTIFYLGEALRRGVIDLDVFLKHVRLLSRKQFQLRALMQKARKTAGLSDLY

| Structure (SMILES) | activity change, negative = inhibition [%] | Potency |
| --- | --- | --- |
| COc1ccccc1NC(=O)C(C)OC(=O)C1CC(=O)N(c2ccc3c(c2)OCCO3)C1 (stereo not given) | 1.1 | – |
| CCN(CC)C(=O)CSc1nnc2nnc3cc(OC)ccc3n12 | – | 29.1 µM (active) |
| Cc1ccc(C(=O)Nc2ccc(C(=O)O)cc2)cc1S(=O)(=O)NCc1ccccc1 | 1.48 | – |
| CN(C)c1ccc(/C=C2\SC(=O)N(CC(O)Cn3c4ccccc4c4ccccc43)C2=O)cc1 (stereo not given) | – | 16.3 µM (active) |
| CC1(C)CC(=O)C2=C(C1)OC(N)=C(C#N)[C@@H]2c1ccccc1[N+](=O)[O-] | -10.1 | – |
| c1ccc2[nH]c3cc4ncnc4cc3nc2c1 | – | 6.51 µM (active) |
| CCOc1ccc(S(=O)(=O)N2CCc3cc(OC)c(OC)cc3C2)cc1 | 0.964 | – |
| Cc1cc(=O)c2c([nH]1)c(C)cc1[nH]c(C)c(C)c12 | 13.6 | – |
| CCCN1CCN(S(=O)(=O)c2cn(C)nc2C)CC1 | -13.4 | – |
| OC(CN1CCN(c2ccccn2)CC1)Cn1c2ccccc2c2ccccc21 (stereo not given) | -4.52 | – |
| CS(=O)(=O)Nc1nc2n(n1)C(c1ccccc1)C=C(c1ccc(Br)cc1)N2 (stereo not given) | – | 32.6 µM (active) |
| O=[N+]([O-])c1cc(Cl)c2cccnc2c1O | -1.11 | – |
| COc1ccc(/C=c2\s/c(=C/C(=O)c3ccc(C)cc3)[nH]c2=O)c(OC)c1 | 1.51 | – |
| COc1cccc2c1C(=O)c1c(O)c3c(c(O)c1C2=O)C[C@](O)(C(C)=O)C[C@H]3O[C@@H]1C[C@@H](N)[C@@H](O)[C@@H](C)O1 | – | 14.6 µM (active) |
| CCOc1ccc(N(CC(=O)NCc2ccc(F)cc2)S(=O)(=O)c2c(C)noc2C)cc1 | 4.91 | – |
| C(=N\NC1=Nc2cccc3cccc1c23)/c1ccccc1 | -7.26 | – |
| Brc1ccc(-c2nc3ccccn3c2Nc2ccc3c(c2)OCCO3)o1 | -1.55 | – |
| O=c1[nH]nc(-c2ccc(F)cc2)cc1Cc1ccc(F)cc1 | 4.58 | – |
| O=C(NCc1cccc(F)c1)c1cccc2c1C(=O)c1ccc(N3CCCC3)cc1S2(=O)=O | -8.13 | – |
| CCN(c1ccc(N=Cc2c(O)n(Cc3ccc(OC)cc3)c(=O)c3ccccc23)cc1)C(C)C | – | 25.9 µM (active) |

| Structure (SMILES) | activity change, negative = inhibition [%] | Potency |
| --- | --- | --- |
| COc1ccc(-c2cc(C(=O)N3CC(C)CC(C)C3)c3ccccc3n2)cc1OC (stereo not given) | 14.9 | – |
| O=c1oc2c(CN3CCCCC3)c(O)ccc2cc1-c1nc2ccccc2[nH]1 | – | 18.3 µM (active) |
| COc1ccc(NC(=O)c2nc(-c3ccc(C)cc3)n3c2CCCCC3)cc1 | -6.7 | – |
| COc1ccc(C(=O)c2sc3nc(C)cc(-c4cccs4)c3c2N)cc1 | -24.1 | – |
| O=c1oc2c3c4c(cc2c2c1CCC2)OCCN4CCC3 | 14.3 | – |
| Cc1c(N=C2N=C(NC(=O)c3ccc(F)cc3)c3ccccc32)c(=O)n(-c2ccccc2)n1C | -29 | – |
| COc1ccc(OC)c(NC(=O)CCN2CC(C)CC(C)C2)c1 (stereo not given) | 5.24 | – |
| CC(C)(C)c1ccc(C2C3=C(CCCC3=O)NC3=C2C(=O)c2ccccc23)cc1 (stereo not given) | 2.58 | – |
| O=[N+]([O-])c1ccc(-c2cn3nc(-c4ccccc4)c(-c4ccccc4)nc3n2)cc1 | -4.2 | – |
| CN1CC=C2C(C#N)=C(N)C(C#N)(C#N)C(Cc3ccccc3)C2C1 (stereo not given) | -12.7 | – |
| O=C(/C=C/c1ccc(Cl)cc1Cl)c1nc2ccccc2[nH]1 | – | 20.6 µM (active) |
| CCOC(=O)C1Nc2ccccc2C2C(O)C(O)CC12 (stereo not given) | -18.1 | – |
| CSc1c(C#N)c(N)nc2sc(C(=O)c3ccc(Cl)c(Cl)c3)c(N)c12 | -25.9 | – |
| CCN(CC)c1ccc2c(-c3ccc(S(=O)(=O)O)cc3S(=O)(=O)[O-])c3ccc(=[N+](CC)CC)cc-3oc2c1 | – | 11.6 µM (active) |
| Cn1nc([N+](=O)[O-])c(C(C#N)c2nc3ccccc3n2C)c(Cl)c1=O (stereo not given) | -4.38 | – |
| C/C(=N/NC(=O)c1ccncc1)c1cc2ccc(O)cc2oc1=O | – | 14.6 µM (active) |
| CCOc1cc(/C=C(\C#N)c2nc(-c3cccs3)c(NC(C)=O)s2)ccc1O | -2.43 | – |
| O=S(=O)(Nc1nc2n(n1)C(c1ccccc1)C=C(c1ccc(Cl)cc1)N2)c1ccccc1 (stereo not given) | -16.2 | – |
| COCCNC(=S)N/N=C/c1c2ccccc2cc2ccccc12 | 8.48 | – |
| CCN(CC)C(=O)[C@H]1CC(CC(=O)NCc2cccc(C(F)(F)F)c2)C(=O)N2CCc3c([nH]c4ccc(OC)cc34)[C@]12C (stereo not given in full) | -1.5 | – |
